Bioassay records deposited in PubChem by National Center for Advancing Translational Sciences (NCATS).
WRN inhibitor – inhibitors of human WRN helicase; 0.46% of 360,000 active; AID 651768; Q14191; WRN helicase unwinding, fluorescent forked duplex, kinetic; Potency, µM (doses to about 114 µM), most hits filed as inhibitors; further: nearly all actives have a fitted effect of over 55% in size
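Primary qHTS, 1536-well format. 20 nM WRN + compound, 15 min RT; start with 100 nM forked fluorophore/quencher duplex, 2 mM ATP (final); kinetic read ex 525/em 598 nm.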
POLI inh – inhibitors of human DNA polymerase iota; Pol iota fluorescent replication assay, 10 min; Potency, µM (top dose mostly 115 µM), actives largely listed as inhibitors; 1% of 390,000 active; AID 588590
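Fluorescent replication assay read twice, at 0 min and 10 min after adding 50 nM (final) substrate. Enzyme (10 nM) and compounds were first incubated 15 min at room temperature; enzyme-free buffer wells were negative controls.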
POLK inh – DNA polymerase kappa (human) inhibition | 0.53% of 400,000 active | AID 588579 | Q9UBT6 | Potency, µM (doses to about 107 µM), hits mostly inhibitors | purified Pol kappa, fluorescent DNA synthesis assay, 10 min
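Readout: fluorescence, taken kinetically at 0 and 10 min. Conditions: 10 nM Pol kappa, 15 min RT compound preincubation, 50 nM substrate final. Controls: enzyme-free buffer wells.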
POLB inh – blocks human DNA polymerase beta activity. P06746. Pol beta primer extension/strand displacement, fluorescence kinetic. Potency, µM (top dose mostly 114 µM), most hits filed as inhibitors. 1.3% of 340,000 active
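Reaction started by 50 nM substrate onto compound-treated Pol beta (10 nM, 15 min preincubation, room temperature); plates read at 0 min and 10 min. Normalized concentration-effect data fitted by four-parameter Hill equation.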
PI5P4Ka inh – inhibitors of human PI5P4K alpha | max response, % | AID 652105 | PI5P4Kalpha enzyme, ADP-Glo luminescence, 60 min; hits give low values | 1.2% of 330,000 active | P48426; active means max response of -50% or lower; inconclusive means between -30% and -50%; inactive means -30% or higher; further: value at the top dose of about 77 µM
Target sequence (P48426 whole entry, looked up): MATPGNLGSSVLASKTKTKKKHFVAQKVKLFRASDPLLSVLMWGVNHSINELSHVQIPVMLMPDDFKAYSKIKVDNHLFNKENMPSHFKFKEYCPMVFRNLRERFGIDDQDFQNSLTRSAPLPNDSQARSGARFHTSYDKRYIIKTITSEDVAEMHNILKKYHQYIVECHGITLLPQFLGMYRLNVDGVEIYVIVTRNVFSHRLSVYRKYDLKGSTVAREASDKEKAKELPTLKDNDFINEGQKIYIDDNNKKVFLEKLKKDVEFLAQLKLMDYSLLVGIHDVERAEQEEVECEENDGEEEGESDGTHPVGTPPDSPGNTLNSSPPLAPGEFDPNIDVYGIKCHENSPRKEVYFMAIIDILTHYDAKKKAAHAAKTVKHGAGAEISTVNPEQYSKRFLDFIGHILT
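Compounds were pin-transferred onto PI5P4Kalpha and substrate in HEPES pH 7.4 buffer with EGTA, CHAPS and 5% DMSO. ATP (5 microM final) started the reaction, which ran 60 minutes at room temperature before ADP-Glo detection.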
Pol eta inh – DNA polymerase eta (human) inhibition; Q9Y253; Potency, µM (titrated, usually from 114 µM), actives largely listed as inhibitors; AID 588591; recombinant Pol eta, fluorescent DNA replication assay; 1.2% of 390,000 active
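Pol eta (10 nM) was preincubated with compounds for 15 min at room temperature, after which fluorescent replication substrate (50 nM final) was added to start the reaction. Fluorescence was read kinetically at 0 and 10 min.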
Numbers stand for hits; [ ] = dose if it differs, or a comment. Most compounds without a hit are left out; they make up all but 2.8% or so of the library. Unless noted, the call rests on the fitted dose curve; in most records, active means well fitted curve in the direction sought with a large enough effect; inconclusive means small, poorly fitted or top-dose-only effect, or another doubt; inactive means no such curve, though single readings can be large; an effect the other way counts as inactive or inconclusive.

For CC(Sc1nc2ccc(Br)cc2[nH]1)C(=O)O (stereo unspecified) the results were WRN inhibitor inactive, POLI inh inactive, POLK inh inactive, POLB inh inactive and Pol eta inh inactive.
For COC(=O)Nc1ccc(S(=O)(=O)N2CCC(C)CC2)cc1 the results were WRN inhibitor inactive, POLI inh inactive, POLK inh inactive, POLB inh inactive and Pol eta inh inactive.
For Cc1cc2nc(-c3cccnc3SCC(=O)NCc3ccco3)[nH]c2cc1C the results were WRN inhibitor inactive, POLI inh inactive, POLK inh inactive, POLB inh 50µM and Pol eta inh inactive.
Screening COc1ccc(OC)c(C2=CC(=O)C[C@H](c3ccc4c(c3)OCO4)C2)c1 returned WRN inhibitor inactive, POLI inh inactive, POLK inh inactive, PI5P4Ka inh inactive and Pol eta inh inactive.
Cc1cc(C)c(NC(=O)c2cccc3c2C(=O)N(C2CCCCC2)C3)c(C)c1 was read as WRN inhibitor inactive, POLI inh inconclusive, POLK inh inactive, POLB inh inactive, PI5P4Ka inh inactive and Pol eta inh inactive.
O=C(N/N=C/c1ccccc1)c1n[nH]c2c1CCCC2 was read as WRN inhibitor inactive, POLI inh inactive, POLK inh inactive, POLB inh inactive, PI5P4Ka inh inactive and Pol eta inh inactive.
CCOc1ccccc1NS(=O)(=O)c1cn(C)nc1C was read as WRN inhibitor inactive, POLI inh 89µM, POLK inh inactive, POLB inh inactive, PI5P4Ka inh inactive and Pol eta inh inactive.
`COc1ccccc1/C=c1\sc2nc(-c3ccccc3OC)nn2c1=O` gave WRN inhibitor inactive, POLI inh inactive, POLK inh inactive, POLB inh inactive, PI5P4Ka inh inactive and Pol eta inh inactive.
For CC(=O)N1c2ccc(S(=O)(=O)NCC3CCC(C(=O)N4CCC(C)CC4)CC3)cc2CC1C (stereo unspecified) the results were WRN inhibitor inactive, POLI inh 79.4µM, POLK inh inactive, POLB inh inactive, PI5P4Ka inh inactive and Pol eta inh inactive.
Screening CCC(=O)Oc1ccc2c(c1)O/C(=C\c1ccco1)C2=O returned WRN inhibitor inactive, POLI inh inconclusive, POLK inh inconclusive, POLB inh inconclusive, PI5P4Ka inh -65 and Pol eta inh inconclusive.
For Oc1c(Br)cc(/C=N/n2c(-c3ccccc3)n[nH]c2=S)cc1Br the results were WRN inhibitor inconclusive, POLI inh inactive, POLK inh inactive, POLB inh inactive, PI5P4Ka inh -92.4 and Pol eta inh inactive.
Screening O=C(COC(=O)/C=C/c1cc(Br)ccc1F)Nc1ccc2[nH]c(=O)[nH]c2c1 returned WRN inhibitor inactive, POLI inh inconclusive, POLK inh inactive, PI5P4Ka inh inactive and Pol eta inh inactive.
`Cc1nn(CC(=O)NCCc2ccco2)c(=O)c2nn(-c3ccccc3)c(C)c12` gave WRN inhibitor inactive[11.6 µM], POLI inh 22.4µM, POLK inh inactive, POLB inh 89.1µM, PI5P4Ka inh inactive and Pol eta inh 31.6µM.
`CC(C)c1ccc(OCC(=O)N2CCc3ccccc3C2)cc1` gave WRN inhibitor inactive, POLI inh inactive, POLK inh inactive, POLB inh inactive, PI5P4Ka inh inactive and Pol eta inh inactive.
For COc1ccc(-c2[nH]c(-c3ccc(C)cc3)nc2SCC(=O)NCc2ccco2)cc1OC the results were WRN inhibitor inactive, POLI inh inactive, POLK inh inactive, POLB inh 79µM, PI5P4Ka inh inactive and Pol eta inh inactive.
O=C(Cn1c(=O)nc(-c2ccccc2F)c2cc(Cl)ccc21)N1CCN(c2ccccc2F)CC1 was read as POLI inh inactive, POLK inh inactive, POLB inh inactive and Pol eta inh inactive.
S=C1NC2(CCCCC2)NN1c1ccccc1 was read as WRN inhibitor inactive, POLI inh inactive, POLK inh inactive, POLB inh inactive, PI5P4Ka inh inactive and Pol eta inh inactive.
CC(C)CC[n+]1ccn(-c2nc3ccccc3nc2[N-]S(=O)(=O)c2ccccc2)c1 was read as WRN inhibitor inactive, POLI inh inactive, POLK inh inactive, POLB inh 79µM and Pol eta inh inactive.
Screening COc1ccc(-c2cc(C(F)(F)F)n3nc(C(=O)NCC45CC6CC(CC(C6)C4)C5)cc3n2)cc1 returned POLI inh 89µM, POLK inh inactive, POLB inh inconclusive and Pol eta inh inactive.
CCOc1cc(CNCCSc2nnnn2-c2ccccc2)cc(Cl)c1OC was read as POLI inh inactive, POLK inh inactive, POLB inh inactive and Pol eta inh inactive.
